Measured values from publication PMC4336329 (PLoS ONE, 2015).
The campaign covered roughly 310,000 compounds. About 14,000 (4.5%) showed an effect of 50% or more. The effect is printed as a negative number. The entries come from a sample that favours strong results as a whole.

target: human ether-à-go-go-related gene (hERG) potassium channel (human, UniProt Q12809); experiment: primary screen, population patch clamp on CHO cells stably expressing hERG; higher = less effect of the substance
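Further: peak tail current of the secondary pulse compared with the same well before compound.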

Sequence of human ether-à-go-go-related gene (hERG) potassium channel (Q12809 whole entry, looked up): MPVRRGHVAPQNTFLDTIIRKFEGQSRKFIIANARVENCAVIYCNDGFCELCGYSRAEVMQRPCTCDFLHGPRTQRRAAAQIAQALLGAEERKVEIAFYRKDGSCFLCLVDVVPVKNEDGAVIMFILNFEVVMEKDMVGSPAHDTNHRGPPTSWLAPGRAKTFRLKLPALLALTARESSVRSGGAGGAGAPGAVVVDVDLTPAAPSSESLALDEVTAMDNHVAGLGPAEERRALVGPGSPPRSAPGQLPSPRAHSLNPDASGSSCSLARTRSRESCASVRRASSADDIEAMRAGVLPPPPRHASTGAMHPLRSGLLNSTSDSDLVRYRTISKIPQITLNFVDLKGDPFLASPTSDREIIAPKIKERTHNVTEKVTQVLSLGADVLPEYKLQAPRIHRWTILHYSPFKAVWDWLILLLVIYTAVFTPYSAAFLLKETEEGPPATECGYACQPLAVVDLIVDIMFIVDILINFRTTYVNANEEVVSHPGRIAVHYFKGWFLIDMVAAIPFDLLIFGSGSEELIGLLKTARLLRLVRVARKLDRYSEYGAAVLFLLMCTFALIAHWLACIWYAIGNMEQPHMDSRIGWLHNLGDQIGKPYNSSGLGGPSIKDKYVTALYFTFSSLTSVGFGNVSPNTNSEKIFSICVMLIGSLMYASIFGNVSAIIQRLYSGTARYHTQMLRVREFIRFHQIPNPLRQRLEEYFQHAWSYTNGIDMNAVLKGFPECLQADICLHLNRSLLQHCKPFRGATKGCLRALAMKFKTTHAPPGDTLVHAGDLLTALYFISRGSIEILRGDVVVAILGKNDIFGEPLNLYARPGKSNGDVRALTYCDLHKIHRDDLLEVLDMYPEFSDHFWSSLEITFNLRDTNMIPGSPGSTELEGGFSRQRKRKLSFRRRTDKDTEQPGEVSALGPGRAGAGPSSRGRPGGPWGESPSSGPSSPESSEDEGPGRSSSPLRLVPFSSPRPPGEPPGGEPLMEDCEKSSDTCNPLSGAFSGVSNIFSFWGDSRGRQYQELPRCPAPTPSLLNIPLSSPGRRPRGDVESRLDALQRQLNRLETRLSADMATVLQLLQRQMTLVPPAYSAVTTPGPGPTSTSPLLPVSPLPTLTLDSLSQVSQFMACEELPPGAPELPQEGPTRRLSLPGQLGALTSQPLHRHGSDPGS

Structure (SMILES)	hERG current change (%, negative = inhibition) at 10uM [%]
O=C(c1ccc(-c2ccccc2)c(F)c1)C1CCCN(CCO)C1 (centres unmarked)	-44.8
Cc1ccc(C2(C)NC(=O)N(CC(=O)Nc3cc(C)on3)C2=O)cc1 (centres unmarked)	-10.7
O=C(c1ccco1)N1CCN(C(=O)c2cc(-c3ccncc3)nc3ccc(Br)cc23)CC1	-72.7
O=C(Nc1ccc(C(=O)O)cc1)/C(=C\c1ccc([N+](=O)[O-])cc1)NC(=O)c1ccc(Br)cc1	7.58
N#CC(C#N)=C1C=CC=CN1/C(=C\c1ccco1)C(=O)c1ccc(-c2ccccc2)cc1	3.14
CC(NC(=O)Cn1cc(C(=O)C2CC2)c2ccccc21)c1ccccc1 (centres unmarked)	4.74
COc1ccc(CNC(=O)c2nnn(CC(=O)Nc3cc(C)cc(C)c3)c2N)cc1	11.9
Cc1ccc(C(=O)N/C(=C\c2cccc([N+](=O)[O-])c2)C(=O)NC(Cc2ccccc2)C(=O)O)cc1 (centres unmarked)	15.3
O=C(CCc1ccccc1)N1CCN(c2ccccn2)CC1	-9.9
CC(=O)N1CCN(c2ccc([N+](=O)[O-])c(NCc3cccnc3)c2)CC1	-22.3
Cc1ccc(S(=O)(=O)NCCS(=O)(=O)N2CCN(c3ccccc3)CC2)cc1	-1.5
COc1ccc(-c2nnc(SC(C)C(=O)NCc3ccc4c(c3)OCO4)n2Cc2ccco2)cc1 (centres unmarked)	-55.1
C=CCN1C(=O)S/C(=C/c2ccc(Sc3nc4ccccc4[nH]3)o2)C1=O	3.61
COc1cccc(C(=O)NC(=S)Nc2ccc3[nH]c(=O)[nH]c3c2)c1	-70.3
O=C(CSc1ncnc2c1cnn2-c1ccc(F)cc1)NCC1CCCO1 (centres unmarked)	13.7
COc1ccc(C2=NO[C@@H]3C(=O)N(Cc4ccccc4)C(=O)[C@H]23)cc1OC	-1.95
O=C1OC(CCl)CN1Cc1c(Cl)cccc1Cl (centres unmarked)	-0.492
CN(c1cccc(NC(=O)c2cccc([N+](=O)[O-])c2)c1)S(C)(=O)=O	13.1
FC(F)(F)c1cccc(Cn2c3[n+](c4ccc(C(F)(F)F)cc42)CCCCC3)c1.[Cl-]	-17.6
Cc1noc(C)c1CCC(=O)NC1CCCN(Cc2ccc(Cl)cc2)C1 (centres unmarked)	-24
CC(C)Oc1cccc(C(=O)C2CCCN(Cc3ccc4nonc4c3)C2)c1 (centres unmarked)	-1.53
Cc1nn(-c2ccccn2)c2c1-c1nc(N)ncc1CC2	5.03
Cn1ncc2c(Nc3cccc(C(=O)O)c3)ncnc21	6.66
COc1ccc(C(=O)CC(=O)C(=O)Nc2cc(OC)c(OC)c(OC)c2)cc1	8.58
COC(=O)C1=C(C)N(CCC2=CCCCC2)C(=O)C1	1.46
CCCC(=O)Nc1ccc(Cl)c(NC(=O)c2ccc([N+](=O)[O-])cc2Cl)c1	-51.2
